# Data taken from PubChem BioAssay AID2501 (Southern Research Specialized Biocontainment Screening …, 2010).
# Out of some 2,200 compounds screened, about 1,200 (55%) were called active. The limit is not given here; nearly all actives have IC50 up to about 92 µM. The set was probably picked from earlier hits. The list shows a part of the results.
# Experiment: counter assay for TAg ATPase ADP read-out – biochemical, ADP-Hunter, fluorescence, counter-screen (AID 2501);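 also: purified T antigen ATPase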
# Conditions: series mostly up to 100 µM
row,SMILES,IC50
1,O=C(CCc1ccc(O)c(O)c1)N/N=C/c1cc2c(cc1[N+](=O)[O-])OCO2,inactive
2,CC(=O)c1sc2nsc(SCCN3CCOCC3)c2c1N,21.3 µM (active)
3,N#Cc1c(-c2ccco2)c2c([nH]c1=S)CCCC2,95.5 µM (active)
4,CCOc1ccc(NCc2cccn2-c2nnc(N3CCC(C(=O)NCCCN4CC(C)CC(C)C4)CC3)s2)cc1 (stereo not drawn),7.15 µM (active)
5,COc1ccccc1/C=C/C=N/NC(=O)c1cc(-c2ccco2)[nH]n1,inactive
6,CCC[n+]1c2ccccc2cc2ccccc21,inactive
7,COc1cc(/C=C2\SC(=S)N(NS(=O)(=O)c3ccccc3)C2=O)ccc1O,12.1 µM (active)
8,O=C(c1ccco1)N1CCCC(Nc2ccc3c(c2)OCCO3)C1 (stereo not drawn),13.5 µM (active)
9,CCOc1cc(/C=N/NC(=O)CCn2nnc3ccccc32)ccc1O,3.32 µM (active)
10,O=C(COc1ccc2c(-c3ccccc3)cc(=O)oc2c1)N[C@@H](Cc1c[nH]c2ccc(O)cc12)C(=O)O,31.3 µM (active)
11,Cc1cccc(N2CCN(C(=O)Cn3sc4nc(C)cc(C)c4c3=O)CC2C)c1 (stereo not drawn),inactive
12,CC1=NN(c2cccc(C(=O)O)c2)C(=O)/C1=C\C=C\c1ccco1,inactive
13,CCOC(=O)NNc1ccc2nonc2c1[N+](=O)[O-],inactive
14,Cc1ccc(C(=O)Oc2oc(-c3ccccc3)nc2C=Nc2ccc(N(C)C)cc2)cc1,inactive
15,Oc1ccc2c(c1)oc1cc(O)ccc12,4.05 µM (active)
16,O=S(=O)(O)c1cccc2cccc(Nc3ccccc3)c12,19.5 µM (active)
17,O=C(Cn1c(=O)oc2ccccc21)Nc1n[nH]c(=S)s1,88.8 µM (active)
18,Cc1cccc(C)c1NC(=O)CSCC(=O)c1ccc(O)c(O)c1,10.3 µM (active)
19,COc1ccc2cc(-c3[nH]ncc3CN3CCCN(c4ccccc4)CC3)ccc2c1,inactive
20,Cc1ccc(C)n1Cc1ccc(C(=O)O)cc1,inactive
21,Cc1c(CCC(=O)NCCCC(=O)O)c(=O)oc2cc3oc4c(c3cc12)CCCC4,inactive
22,CCN1/C(=C/C=C/c2sc3ccccc3[n+]2CC)Sc2ccccc21,inactive
23,CCOC(=O)c1ccc(N/C=C/C(=O)C(C)(C)C)cc1,inactive

row,SMILES,IC50
1,Oc1ccc(/C=N/Nc2ccc(Cl)nn2)cc1O,8.65 µM (active)
2,CN(C)c1ccc(Nc2nc(-c3cccnc3)cs2)cc1,5.96 µM (active)
3,Cc1ccc(C)c(S(=O)(=O)N2CCCCC2CCNC(=O)C(=O)NCc2ccco2)c1 (stereo not drawn),inactive
4,COc1ccc(N2C(=S)NC3c4cc(Cl)ccc4OC2(C)C3C(=O)N(C)C)cc1 (stereo not drawn),inactive
5,O=c1nc2s/c(=C\c3ccco3)c(=O)n2nc1Cc1ccccc1,inactive
6,Oc1ccc(/C=C/c2cc(O)cc(O)c2)cc1,11.3 µM (active)
7,Cc1ccc(-n2nnnc2C(Cl)(Cl)c2nnnn2-c2ccc(C)cc2)cc1,inactive
8,CCCOc1ccc(C(=O)N2CC3(CC(c4cccc(NC(=O)[C@@H]5CCC(=O)N5)c4)=NO3)C[C@H]2C(=O)NC2(C(N)=O)CC2)cc1 (stereo partly drawn),inactive
9,O=C(N/N=C/c1c[nH]c2ccccc12)c1ccc(O)c(O)c1,7.17 µM (active)
10,COc1ccc(OC)c(-c2c3cc(O)c(=O)cc-3oc3cc(O)c(O)cc23)c1,inactive
11,Oc1ccc(-c2nc3ccccn3c2NCc2ccco2)cc1,3.24 µM (active)
12,COc1cc(/C=N\Nc2nc(-c3cccs3)c(NC(C)=O)s2)ccc1O,4.67 µM (active)
13,Cc1ccsc1C(=O)NCc1ccccc1Cl,81.4 µM (active)
14,O=S(=O)(c1ccc(NC(=S)N2CCN(c3ccc(O)cc3)CC2)cc1)N1CCOCC1,4.49 µM (active)
15,COc1ccc2c(c1)c(C(=O)N/N=C/c1ccc(O)c(O)c1)c(C)n2C,14.6 µM (active)
16,C/C=C/c1cc(CN2CCN(c3ccc(OC)cc3)CC2)c(O)c(OC)c1,32.1 µM (active)
17,COc1ccc(CNC(=S)N/N=C/c2ccc(O)c(OC)c2)cc1,7.64 µM (active)
18,Cc1ccc2c(c1)C1C=CCC1C(C(=O)O)N2 (stereo not drawn),inactive
19,c1cncc(CNc2ccc3c(c2)OCO3)c1,7.3 µM (active)
20,COc1ccc(CC(=O)n2[nH]c(=O)ccc2=O)cc1OC,inactive
21,CCN=c1scc(C)n1/N=C/c1cc(Br)c(O)c(Br)c1,6.61 µM (active)
22,COc1ccc(N2CSC3=C(C#N)C(c4cccs4)CC(=O)N3C2)cc1 (stereo not drawn),7.88 µM (active)
23,O=C(N/N=C/c1ccc(O)c(O)c1)c1ccc(CSc2cccc3cccnc23)cc1,29 µM (active)

row,SMILES,IC50
1,COc1cc(/C=C2/C(=O)NN(c3cccc(C)c3)C2=O)ccc1OC(=O)c1ccco1,27.4 µM (active)
2,Cc1nc2ccc(N=NN(C)C)cc2[nH]1,inactive
3,C=C1CC(C(=O)N/N=C/c2ccc(O)cc2)C1,5.39 µM (active)
4,Nc1ccc(-c2sc(N)nc2-c2ccccc2)cc1,8.36 µM (active)
5,Cc1nn(C(C)C(=O)O)c2ccccc12 (stereo not drawn),inactive
6,COc1cc(CNc2ccc(N3CCCCC3)cc2)ccc1OCC(=O)NC(C)(C)C,4.51 µM (active)
7,CN(C)C=NC1=NN(c2cccc(C(F)(F)F)c2)CC1,5.93 µM (active)
8,COc1ccc(S(=O)(=O)N2CCC(NC(=O)c3ccccc3)CC2)cc1,inactive
9,NC1=NC(=O)/C(=C\c2ccco2)S1,inactive
10,COc1ccc(N2CCN(C(=O)NC3CC(=O)N(c4ccc(OC)cc4)C3)CC2)cc1 (stereo not drawn),26.8 µM (active)
11,N#CC1=C(S)N(c2ccccc2)C(c2ccc(-c3ccc(Cl)c(Cl)c3)o2)NC1=O (stereo not drawn),inactive
12,N=C1/C(=C\c2coc3ccc(O)cc3c2=O)C(=O)N=C2SC=CN12,84.9 µM (active)
13,COc1ccc(NC2CCCN(Cc3cccc4cnccc34)C2)cc1OC (stereo not drawn),8.39 µM (active)
14,CC1C/C(=C/c2ccco2)C(=O)/C(=C/c2ccco2)C1 (stereo not drawn),inactive
15,Oc1ccc(O)c(-c2cnns2)c1,28.1 µM (active)
16,CC(C)n1c(=S)[nH]c2c1c(=O)[nH]c(=O)n2C,92 µM (active)
17,CCN(CC)c1ccc(NC(=O)CCNS(=O)(=O)c2ccc3c(c2)CCC(=O)N3)c(C)c1,7.36 µM (active)
18,O=c1[nH]c2cc3c(cc2cc1C(c1nnnn1CC1CCCO1)N1CCCCCC1)OCCO3 (stereo not drawn),inactive
19,COc1cccc(C(c2nnnn2Cc2ccco2)N2CCN(Cc3ccccc3)CC2)c1OC (stereo not drawn),inactive
20,O=C1CC(N2CCN(c3ccc(O)cc3)CC2)C(=O)N1Cc1cccs1 (stereo not drawn),4.71 µM (active)
21,CC(=O)Nc1ccc(S(=O)(=O)Nc2nc3ccccc3nc2Nc2ccc(N)cc2)cc1,5.8 µM (active)
22,Cc1ccc(S(=O)(=O)Nc2nc(C)cc(N/N=C/c3ccc(O)cc3)n2)cc1,8.77 µM (active)
